# Source: PubChem BioAssay (EPA / NIEHS)
# Activity calls are given as the source filed them. How the source made its calls: active means hit-call score of the fitted dose curve at least 0.9, where 1 is the maximum; inactive means score below 0.9.
# Target: Cellular tumor antigen p53 (Homo sapiens) (UniProt P04637)
# Experiment: ATG_p53_CIS: Attagene CIS-FACTORIAL HepG2 Assay for human p53 Transcription Factor (AID 2282994)
# Conditions: HepG2 p53 cis-element reporter, Attagene mRNA; actives raise or lower the signal
# Procedure: ATG_CIS is a cell-based, multiplexed-readout assay that uses HepG2, a human liver cell line, with measurements taken at 24 hours after chemical dosing in a 24-well plate.ATG_p53_CIS is one of 52 assay component(s) measured or calculated from the ATG_CIS assay. It is designed to make measurements of mRNA induction, a form of inducible reporter, as detected with fluorescence intensity signals by Reverse transcription polymerase chain reaction (RT-PCR) and Capillary electrophoresis technology.Data from the assay component ATG_p53_CIS was analyzed into 1 assay endpoint. This assay endpoint, ATG_p53_CIS, was analyzed with bidirectional fitting relative to DMSO as the negative control and baseline of activity. Using a type of inducible reporter, measures of mRNA for gain or loss-of-signal activity can be used to understand the reporter gene at the transcription factor-level as they relate to the gene TP53. Furthermore, this assay endpoint can be referred to as a primary readout, because this assay has produced multiple assay endpoints where this one serves a reporter gene function. To generalize the intended target to other relatable targets, this assay endpoint is annotated to the dna binding intended target family, where the subfamily is tumor suppressor.
# Human liver HepG2 cells are transiently transfected with multiple reporter transcription units (MRTUs) in 6-well plates using FuGene 6 reagent (Roche; 3 ml FuGene/1 mg DNA). The MRTU constructs are regulated by a cis-regulating element (promoter). […] A major difference between the CIS and TRANS system is that in CIS activities of endogenous TFs are measured, whereas the TRANS assay evaluates changes in activities of exogenous, chimeric NR-Gal4 proteins. […] At the end of 24 hour incubation, total RNA was isolated using TriZol reagent (Invitrogen). The isolated RNA is then reverse-transcribed using oligo(dT) primer and Mo-MLV reverse transcriptase (Invitrogen) with DNAse I (Ambion) treatment for 30 min. The one-tenth of the produced cDNA was amplified by PCR using Taq DNA polymerase (Invitrogen) and two reporter sequence-specific primers. The PCR products were fluorescently labeled by primer extension with 6-arboxyfluorescein (6-FAM) 5'-labeled reporter sequence-specific primer (2 min at 95 C, 20 s at 68 C and 10 min at 72 C) and these products were digested with 5U of HpaI (New England Biolabs) for 2h at 37 C. The fragments were purified using Qiaquick PCR columns (Qiagen), analyzed on an ABI 3130xL genetic analyzer (Applied Biosystems) with peak positions identified by using a set of X-rhodamine (ROX)-labeled MapMarker1000 molecular weight standards (BioVentures). The raw capillary electrophoresis data was processed using Attagraph software (Attagene).
# Cellular tumor antigen p53 (Homo sapiens), sequence (P04637 whole entry, looked up): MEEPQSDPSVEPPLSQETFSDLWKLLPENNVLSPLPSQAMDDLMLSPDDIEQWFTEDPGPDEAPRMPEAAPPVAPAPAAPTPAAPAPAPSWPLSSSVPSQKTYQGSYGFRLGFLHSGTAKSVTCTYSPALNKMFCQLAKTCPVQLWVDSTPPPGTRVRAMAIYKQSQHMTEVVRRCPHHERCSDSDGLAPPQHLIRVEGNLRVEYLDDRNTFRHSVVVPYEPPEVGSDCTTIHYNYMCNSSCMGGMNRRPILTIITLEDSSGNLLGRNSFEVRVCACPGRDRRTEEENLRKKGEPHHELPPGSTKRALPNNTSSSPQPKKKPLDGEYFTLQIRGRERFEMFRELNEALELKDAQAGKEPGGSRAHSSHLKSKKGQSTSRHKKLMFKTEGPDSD
SMILES,outcome,AC50
FC(F)C(F)(F)OCC(Cn1cncn1)c1ccc(Cl)cc1Cl (stereo not given),inactive,
CCOC(=O)COc1cc(-c2nn(C)c(OC(F)F)c2Cl)c(F)cc1Cl,inactive,
CCOP(=O)(OCC)Oc1cc(C)nc(C(C)C)n1,inactive,
CC(COc1ccc(Oc2ccccc2)cc1)Oc1ccccn1 (stereo not given),inactive,
N#CSCSC#N,inactive,
CC(C)N(C(=O)SCC(Cl)=C(Cl)Cl)C(C)C,inactive,
CCCSP(=O)(OCC)Oc1ccc(Br)cc1Cl (stereo not given),inactive,
CON=C(C(=O)OC)c1ccccc1CON=C(C)c1cccc(C(F)(F)F)c1,inactive,
CCCCOC(=O)[C@@H](C)Oc1ccc(Oc2ccc(C#N)cc2F)cc1,inactive,
CCCOc1nn(C(=O)NS(=O)(=O)c2ccccc2C(=O)OC)c(=O)n1C,inactive,
COP(=O)(OC)SCn1c(=O)oc2cc(Cl)cnc21,inactive,
COP(=O)(NC(C)=O)SC (stereo not given),inactive,
CC(=NC#N)N(C)Cc1ccc(Cl)nc1,inactive,
CSc1nc(NC(C)C)nc(NC(C)C)n1,inactive,
COc1cccc(C(=O)NN(C(=O)c2cc(C)cc(C)c2)C(C)(C)C)c1C,inactive,
CCOC(=O)CC(SP(=O)(OC)OC)C(=O)OCC (stereo not given),inactive,
CCOP(=S)(Oc1cnc(C(C)(C)C)nc1)OC(C)C (stereo not given),inactive,
CNc1cnn(-c2cccc(C(F)(F)F)c2)c(=O)c1Cl,inactive,
CCCCSP(=O)(SCCCC)SCCCC,inactive,
CC(C)[C@H](C(=O)O[C@H](C#N)c1cccc(Oc2ccccc2)c1)c1ccc(Cl)cc1,inactive,

SMILES,outcome,AC50
CCOP(=S)(OCC)Oc1cc(C)nc(C(C)C)n1,inactive,
C[N+]1(C)CCCCC1,inactive,
CCOP(=S)(OCC)Oc1ccc([N+](=O)[O-])cc1,inactive,
O=c1ccc(=O)[nH][nH]1,inactive,
COP(=O)(OC)C(O)C(Cl)(Cl)Cl (stereo not given),,9.92 µM (active)
Cc1nn(-c2cc(NS(C)(=O)=O)c(Cl)cc2Cl)c(=O)n1C(F)F,inactive,
CC1(C(=O)Nc2ccc(O)c(Cl)c2Cl)CCCCC1,inactive,
CCOP(=S)(OCC)Oc1ccc2c(C)c(Cl)c(=O)oc2c1,inactive,
CCCCOC(=O)c1ccccc1C(=O)O,inactive,
CCC(CC)Nc1c([N+](=O)[O-])cc(C)c(C)c1[N+](=O)[O-],,72.9 µM (active)
CNC(=O)Oc1cccc2c1OC(C)(C)O2,,6.08 µM (active)
CCOP(=O)(NC(C)C)Oc1ccc(SC)c(C)c1 (stereo not given),inactive,
S=C1NCCN1,inactive,
CN1COCN(Cc2cnc(Cl)s2)C1=N[N+](=O)[O-],inactive,
CCNc1nc(Cl)nc(NC(C)(C)C#N)n1,inactive,
CN(C)NC(=O)CCC(=O)O,inactive,
CCc1cccc(C)c1N(C(=O)CCl)C(C)COC (stereo not given),inactive,
C#CCC1=C(C)C(OC(=O)C2C(C=C(C)C)C2(C)C)CC1=O (stereo not given),,80.1 µM (active)
CCOP(=S)(OCC)OC(Cl)C(Cl)(Cl)Cl (stereo not given),inactive,
CN(C)C(=O)Nc1cccc(C(F)(F)F)c1,inactive,
